According to PubChem BioAssay:
Where “and” joins values, the source holds several entries; their conditions need not be identical. Equal entries are not always repeated. Calls of active or inactive are those of the source. The rule behind the calls is not given here.

Each molecule was assayed on Aerobactin synthetase IucA (Klebsiella pneumoniae hvKP1) (assay: Biochemical IucA enzyme inhibition primary screen of the Spectrum library (AID 1346200;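 note: 100% = wells without compound and 0% = wells lacking enzyme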)). Conditions: malachite green pyrophosphate, A620, at 8 µM, stronger effect = lower value.

| SMILES | activity remaining |
| --- | --- |
| CNCCC=C1c2ccccc2CCc2ccccc21 | 122% (inactive) |
| CC(C)(Oc1ccc(C2CC2(Cl)Cl)cc1)C(=O)O (stereo not given) | 116% (inactive) |
| CNCCCN1c2ccccc2CCc2ccccc21 | 100% (inactive) |
| O=C(O)c1cc2cc(F)ccc2[nH]1 | 106% (inactive) |
| CCN(CC)CCNC(=O)c1ccc(NC(C)=O)cc1 | 92.5% (inactive) |
| NCCS | 117% (inactive) |
| CCCCNc1ccc(C(=O)OCCN(C)C)cc1 | 118% (inactive) |
| O=C(O)c1ccccc1Nc1ccccc1 | 106% (inactive) |
| c1ccc2c(CC3=NCCN3)cccc2c1 | 106% (inactive) |
| Cc1c(OCC(F)(F)F)ccnc1CS(=O)c1nc2ccccc2[nH]1 (stereo not given) | 121% (inactive) |
| Cc1ccc(C(=O)Nc2ccc(S(=O)(=O)O)c3cc(S(=O)(=O)O)cc(S(=O)(=O)O)c23)cc1NC(=O)c1cccc(NC(=O)Nc2cccc(C(=O)Nc3cc(C(=O)Nc4ccc(S(=O)(=O)O)c5cc(S(=O)(=O)O)cc(S(=O)(=O)O)c45)ccc3C)c2)c1 | 69% (active) |
| CC1=C(CC(=O)O)c2cc(F)ccc2/C1=C\c1ccc(S(C)=O)cc1 (stereo not given) | 90% (inactive) |
| Oc1ccc(O)cc1 | 121% (inactive) |
| CCOC(=O)C1=C[C@]2(CC)CCCN3CCc4c(n1c1ccccc41)[C@@H]32 | 108% (inactive) |
| NC(=O)c1cnccn1 | 102% (inactive) |
| CCc1cccc2c3c([nH]c12)C(CC)(CC(=O)O)OCC3 (stereo not given) | 116% (inactive) |
| Cc1nc2ccccn2c(=O)c1CCN1CCC(C(=O)c2ccc(F)cc2)CC1 | 120% (inactive) |
| CCN(CC)CCCC(C)Nc1c2ccc(Cl)cc2nc2ccc(OC)cc12 (stereo not given) | 93.4% (inactive) |
| CCN(CC)CCNC(=O)c1ccc(N)cc1 | 95.4% (inactive) |
| NC12CC3CC(CC(C3)C1)C2 | 107% (inactive) |

| SMILES | activity remaining |
| --- | --- |
| Cn1c(=O)c2c(ncn2C)n(C)c1=O | 119% (inactive) |
| CN1CCN(C2=Nc3ccccc3Oc3ccc(Cl)cc32)CC1 | 120% (inactive) |
| C=C[C@H]1CN2CC[C@H]1C[C@@H]2[C@@H](O)c1ccnc2ccc(OC)cc12 | 98.9% (inactive) |
| CC(=O)CCCCn1c(=O)c2c(ncn2C)n(C)c1=O | 82.4% (inactive) |
| CNCCCC12CCC(c3ccccc31)c1ccccc12 | 105% (inactive) |
| CN=C(NC#N)NCCSCc1nc[nH]c1C | 98.9% (inactive) |
| O=c1c(-c2ccc(O)cc2)coc2cc(O)cc(O)c12 | 109% (inactive) |
| CC(C)Cn1c(=O)n(C)c(=O)c2[nH]cnc21 | 108% (inactive) and 118% (inactive) |
| O=C(CCCN1CCC(O)(c2ccc(Cl)cc2)CC1)c1ccc(F)cc1 | 117% (inactive) |
| CC(CN1c2ccccc2Sc2ccccc21)N(C)C (stereo not given) | 78.1% (inactive) |
| O=C(O)c1cc(=O)c2ccc(Cl)cc2[nH]1 | 94.8% (inactive) |
| Clc1ccccc1C(c1ccccc1)(c1ccccc1)n1ccnc1 | 113% (inactive) |
| O=C(Nc1ccc([N+](=O)[O-])cc1Cl)c1cc(Cl)ccc1O | 93.6% (inactive) |
| C[N+]1(CCCCC[N+]2(C)CCCC2)CCCC1 | 89.1% (inactive) |
| CCOC(=O)N1CCC(=C2c3ccc(Cl)cc3CCc3cccnc32)CC1 | 116% (inactive) |
| O=c1c(O)c(-c2ccc(O)c(O)c2)oc2cc(O)cc(O)c12 | 99.3% (inactive) |
| COc1ccc(CN(CCN(C)C)c2ccccn2)cc1 | 118% (inactive) |
| Cc1ccc(/C(=C\CN2CCCC2)c2ccccn2)cc1 | 103% (inactive) |
| N[C@@H](Cc1ccc(O)c(O)c1)C(=O)O | 115% (inactive) |
| FC(F)(F)c1ccccc1-n1ccnc1 | 85.9% (inactive) |

What follows are molecules tested on Aerobactin synthetase IucA (Klebsiella pneumoniae, hypervirulent) (assay: IucA enzyme inhibition, biochemical, LOPAC library, absorbance readout (AID 1346212;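 note: 100% = no compound wells and 0% = no enzyme wells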)). Conditions: IucA enzyme assay, absorbance (OD) readout; stronger effect = lower value;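 tested at 8 µM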.

| SMILES | remaining activity |
| --- | --- |
| CNCCC=C1c2ccccc2CCc2ccccc21 | 113% (inactive) |
| CC(C)(Oc1ccc(C2CC2(Cl)Cl)cc1)C(=O)O (stereo not given) | 114% (inactive) |
| CNCCCN1c2ccccc2CCc2ccccc21 | 105% (inactive) |
| O=C(O)c1cc2cc(F)ccc2[nH]1 | 86.3% (inactive) |
| CCN(CC)CCNC(=O)c1ccc(NC(C)=O)cc1 | 109% (inactive) |
| NCCS | 110% (inactive) |
| CCCCNc1ccc(C(=O)OCCN(C)C)cc1 | 97.3% (inactive) |
| O=C(O)c1ccccc1Nc1ccccc1 | 108% (inactive) |
| c1ccc2c(CC3=NCCN3)cccc2c1 | 115% (inactive) |
| Cc1c(OCC(F)(F)F)ccnc1CS(=O)c1nc2ccccc2[nH]1 (stereo not given) | 111% (inactive) |
| Cc1ccc(C(=O)Nc2ccc(S(=O)(=O)O)c3cc(S(=O)(=O)O)cc(S(=O)(=O)O)c23)cc1NC(=O)c1cccc(NC(=O)Nc2cccc(C(=O)Nc3cc(C(=O)Nc4ccc(S(=O)(=O)O)c5cc(S(=O)(=O)O)cc(S(=O)(=O)O)c45)ccc3C)c2)c1 | 34.4% (active) |
| CC1=C(CC(=O)O)c2cc(F)ccc2/C1=C\c1ccc(S(C)=O)cc1 (stereo not given) | 119% (inactive) |
| Oc1ccc(O)cc1 | 105% (inactive) |
| CCOC(=O)C1=C[C@]2(CC)CCCN3CCc4c(n1c1ccccc41)[C@@H]32 | 100% (inactive) |
| NC(=O)c1cnccn1 | 80.6% (inactive) |
| CCc1cccc2c3c([nH]c12)C(CC)(CC(=O)O)OCC3 (stereo not given) | 116% (inactive) |
| Cc1nc2ccccn2c(=O)c1CCN1CCC(C(=O)c2ccc(F)cc2)CC1 | 101% (inactive) |
| CCN(CC)CCCC(C)Nc1c2ccc(Cl)cc2nc2ccc(OC)cc12 (stereo not given) | 115% (inactive) |
| CCN(CC)CCNC(=O)c1ccc(N)cc1 | 96.2% (inactive) |
| NC12CC3CC(CC(C3)C1)C2 | 119% (inactive) |

| SMILES | remaining activity |
| --- | --- |
| Cn1c(=O)c2c(ncn2C)n(C)c1=O | 113% (inactive) |
| CN1CCN(C2=Nc3ccccc3Oc3ccc(Cl)cc32)CC1 | 110% (inactive) |
| C=C[C@H]1CN2CC[C@H]1C[C@@H]2[C@@H](O)c1ccnc2ccc(OC)cc12 | 115% (inactive) |
| CC(=O)CCCCn1c(=O)c2c(ncn2C)n(C)c1=O | 123% (inactive) |
| CNCCCC12CCC(c3ccccc31)c1ccccc12 | 109% (inactive) |
| CN=C(NC#N)NCCSCc1nc[nH]c1C | 116% (inactive) |
| O=c1c(-c2ccc(O)cc2)coc2cc(O)cc(O)c12 | 121% (inactive) |
| CC(C)Cn1c(=O)n(C)c(=O)c2[nH]cnc21 | 108% (inactive) |
| O=C(CCCN1CCC(O)(c2ccc(Cl)cc2)CC1)c1ccc(F)cc1 | 100% (inactive) |
| CC(CN1c2ccccc2Sc2ccccc21)N(C)C (stereo not given) | 109% (inactive) |
| O=C(O)c1cc(=O)c2ccc(Cl)cc2[nH]1 | 85.9% (inactive) |
| Clc1ccccc1C(c1ccccc1)(c1ccccc1)n1ccnc1 | 117% (inactive) |
| O=C(Nc1ccc([N+](=O)[O-])cc1Cl)c1cc(Cl)ccc1O | 113% (inactive) |
| C[N+]1(CCCCC[N+]2(C)CCCC2)CCCC1 | 119% (inactive) |
| CCOC(=O)N1CCC(=C2c3ccc(Cl)cc3CCc3cccnc32)CC1 | 112% (inactive) |
| O=c1c(O)c(-c2ccc(O)c(O)c2)oc2cc(O)cc(O)c12 | 122% (inactive) |
| COc1ccc(CN(CCN(C)C)c2ccccn2)cc1 | 112% (inactive) |
| Cc1ccc(/C(=C\CN2CCCC2)c2ccccn2)cc1 | 121% (inactive) |
| N[C@@H](Cc1ccc(O)c(O)c1)C(=O)O | 97% (inactive) |
| FC(F)(F)c1ccccc1-n1ccnc1 | 102% (inactive) |
